Experimental data reported in the supplement of paper PMC8975748.
Structures can show the parent of a compound that is named as a salt. ± gives the standard deviation of the averaged measurements.

Legend:
[1] = tested on: Saccharomyces cerevisiae BY4741 SeMeCo community; assay: mean cell size (pixel area) (pixels); higher = larger cells; settings: 10 µM; 24 h; SM minimal medium
In short: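 A fluorescent Saccharomyces cerevisiae BY4741 community carrying four plasmids was used, with each plasmid complementing one auxotrophy and bearing a fluorescent marker. An overnight preculture at OD600 = 1.0 was diluted to OD600 = 0.3, and 70 µl went into 384-well plates acoustically predosed with drug (final 10 µM) in SM medium for 24 h. After paraformaldehyde fixation, cells were imaged by automated confocal microscopy and analysed in Harmony, giving the mean cell pixel area per well. Each value is the average of 3 replicates. Same SeMeCo high-content imaging drug screen: Selleck FDA-approved drugs at 10 µM, 24 h in SM medium, 384-well plates, 3 replicates.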

[2] = tested on: Saccharomyces cerevisiae BY4741 SeMeCo community; assay: z-score of prototroph abundance vs DMSO median; higher = larger share of this subpopulation than in DMSO controls; settings: 10 µM; 24 h; SM minimal medium; subpopulation (auxotrophy): Prototroph
In short: (§1)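 Automated confocal microscopy of paraformaldehyde-fixed cells was used to follow a Saccharomyces cerevisiae BY4741 community carrying four plasmids, each restoring one auxotrophy and encoding a distinct fluorescent protein. The community was pre-grown overnight to OD600 1.0, diluted to 0.3, and added at 70 µl to 384-well plates acoustically predosed with library drugs (10 µM final) for 24 h of growth in minimal SM medium. Single-auxotroph fluorescent strains set thresholds and autofluorescence correction, and each subpopulation's abundance was scored as a z-score against the vehicle-well median.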

[3] = tested on: Saccharomyces cerevisiae BY4741 SeMeCo community; assay: z-score of subpopulation abundance vs DMSO median, subpopulation auxotrophic for M; higher = larger share of this subpopulation than in DMSO controls; settings: 10 µM; 24 h; SM minimal medium; subpopulation (auxotrophy): M
In short: as §1

[4] = tested on: Saccharomyces cerevisiae BY4741 SeMeCo community; assay: z-score of subpopulation abundance vs DMSO median, subpopulation auxotrophic for L; higher = larger share of this subpopulation than in DMSO controls; settings: 10 µM; 24 h; SM minimal medium; subpopulation (auxotrophy): L
In short: as §1

[5] = tested on: Saccharomyces cerevisiae BY4741 SeMeCo community; assay: z-score of subpopulation abundance vs DMSO median, subpopulation auxotrophic for U; higher = larger share of this subpopulation than in DMSO controls; settings: 10 µM; 24 h; SM minimal medium; subpopulation (auxotrophy): U
In short: as §1

[6] = tested on: Saccharomyces cerevisiae BY4741 SeMeCo community; assay: z-score of subpopulation abundance vs DMSO median, subpopulation auxotrophic for H; higher = larger share of this subpopulation than in DMSO controls; settings: 10 µM; 24 h; SM minimal medium; subpopulation (auxotrophy): H
In short: as §1

[7] = tested on: Saccharomyces cerevisiae BY4741 SeMeCo community; assay: z-score of subpopulation abundance vs DMSO median, subpopulation auxotrophic for LU; higher = larger share of this subpopulation than in DMSO controls; settings: 10 µM; 24 h; SM minimal medium; subpopulation (auxotrophy): LU
In short: as §1

[8] = tested on: Saccharomyces cerevisiae BY4741 SeMeCo community; assay: z-score of subpopulation abundance vs DMSO median, subpopulation auxotrophic for HM; higher = larger share of this subpopulation than in DMSO controls; settings: 10 µM; 24 h; SM minimal medium; subpopulation (auxotrophy): HM
In short: as §1

[9] = tested on: Saccharomyces cerevisiae BY4741 SeMeCo community; assay: z-score of subpopulation abundance vs DMSO median, subpopulation auxotrophic for HU; higher = larger share of this subpopulation than in DMSO controls; settings: 10 µM; 24 h; SM minimal medium; subpopulation (auxotrophy): HU
In short: as §1

[10] = tested on: Saccharomyces cerevisiae BY4741 SeMeCo community; assay: z-score of subpopulation abundance vs DMSO median, subpopulation auxotrophic for UM; higher = larger share of this subpopulation than in DMSO controls; settings: 10 µM; 24 h; SM minimal medium; subpopulation (auxotrophy): UM
In short: as §1

[11] = tested on: Saccharomyces cerevisiae BY4741 SeMeCo community; assay: z-score of subpopulation abundance vs DMSO median, subpopulation auxotrophic for HLU; higher = larger share of this subpopulation than in DMSO controls; settings: 10 µM; 24 h; SM minimal medium; subpopulation (auxotrophy): HLU
In short: as §1

[12] = tested on: Saccharomyces cerevisiae BY4741 SeMeCo community; assay: z-score of subpopulation abundance vs DMSO median, subpopulation auxotrophic for HLM; higher = larger share of this subpopulation than in DMSO controls; settings: 10 µM; 24 h; SM minimal medium; subpopulation (auxotrophy): HLM
In short: as §1

[13] = tested on: Saccharomyces cerevisiae BY4741 SeMeCo community; assay: z-score of subpopulation abundance vs DMSO median, subpopulation auxotrophic for HUM; higher = larger share of this subpopulation than in DMSO controls; settings: 10 µM; 24 h; SM minimal medium; subpopulation (auxotrophy): HUM
In short: as §1

[14] = tested on: Saccharomyces cerevisiae BY4741 SeMeCo community; assay: z-score of subpopulation abundance vs DMSO median, subpopulation auxotrophic for LUM; higher = larger share of this subpopulation than in DMSO controls; settings: 10 µM; 24 h; SM minimal medium; subpopulation (auxotrophy): LUM
In short: as §1

[15] = tested on: Saccharomyces cerevisiae BY4741 SeMeCo community; assay: z-score of subpopulation abundance vs DMSO median, subpopulation auxotrophic for HLUM; higher = larger share of this subpopulation than in DMSO controls; settings: 10 µM; 24 h; SM minimal medium; subpopulation (auxotrophy): HLUM
In short: as §1

[16] = tested on: Saccharomyces cerevisiae BY4741 SeMeCo community; assay: z-score of subpopulation abundance vs DMSO median, subpopulation auxotrophic for HL; higher = larger share of this subpopulation than in DMSO controls; settings: 10 µM; 24 h; SM minimal medium; subpopulation (auxotrophy): HL
In short: as §1

[17] = tested on: Saccharomyces cerevisiae BY4741 SeMeCo community; assay: z-score of subpopulation abundance vs DMSO median, subpopulation auxotrophic for LM; higher = larger share of this subpopulation than in DMSO controls; settings: 10 µM; 24 h; SM minimal medium; subpopulation (auxotrophy): LM
In short: as §1

Compound	mean cell size [1]	z-score of prototroph abundance [2]	z-score of subpopulation abundance [3]	z-score of subpopulation abundance [4]	z-score of subpopulation abundance [5]	z-score of subpopulation abundance [6]	z-score of subpopulation abundance [7]	z-score of subpopulation abundance [8]	z-score of subpopulation abundance [9]	z-score of subpopulation abundance [10]	z-score of subpopulation abundance [11]	z-score of subpopulation abundance [12]	z-score of subpopulation abundance [13]	z-score of subpopulation abundance [14]	z-score of subpopulation abundance [15]	z-score of subpopulation abundance [16]	z-score of subpopulation abundance [17]
CO/N=C(\C(=O)N[C@@H]1C(=O)N2C(C(=O)O)=C(COC(N)=O)CS[C@H]12)c1ccco1 [Cefuroxime sodium]	12.47 ± 0.073	0.23	0.78	-0.97	0.58	-1.01	-1.06	-0.58	-0.93	0.13	-1.34	-1.17	-0.92	-0.31	-0.98	–	–
CCC(=O)NS(=O)(=O)c1ccc(-c2c(-c3ccccc3)noc2C)cc1 [Parecoxib]	12.6 ± 0.088	–	0.6	0.2	–	0.1	-0.15	0.95	-0.34	0.49	0.16	0.22	-0.44	0.13	-0.37	0.12	–
CC(C)[N+]1(C)[C@@H]2CC[C@H]1C[C@@H](OC(=O)C(CO)c1ccccc1)C2 (stereo partly specified) [Ipratropium Bromide]	12.4 ± 0.27	0.41	-0.02	0.58	-0.33	-0.17	0.15	–	-0.22	-0.31	-0.02	-0.71	-0.65	-0.28	0.07	-0.04	–
CN1[C@@H](CC(=O)c2ccccc2)CCC[C@H]1C[C@H](O)c1ccccc1 [Lobeline hydrochloride]	–	0.02	1.16	-0.58	0.36	–	-0.23	0.17	-0.75	0.92	-0.94	-0.48	0.22	-0.75	0.01	–	-0.29
Cc1ccc(O)c([C@H](CCN(C(C)C)C(C)C)c2ccccc2)c1 [Tolterodine tartrate]	12.36 ± 0.069	-0.65	0.22	0.31	-0.01	-0.19	-0.23	0.62	0.88	1.04	0.29	-0.01	1.13	–	-0.2	-0.22	–
CO/N=C1\C[C@]2(C[C@@H]3C[C@@H](C/C=C(\C)C[C@@H](C)/C=C/C=C4\CO[C@@H]5[C@H](O)C(C)=C[C@@H](C(=O)O3)[C@]45O)O2)O[C@H](/C(C)=C/C(C)C)[C@H]1C [Moxidectin]	–	-0.99	-0.74	0.29	0.66	–	0.03	1.1	2.12	0.37	1.24	1.14	1.33	0.37	-0.1	–	0.55
CCC(=O)O[C@@H]1CC(=O)O[C@H](C)C/C=C/C=C/[C@H](O)[C@H](C)C[C@H](CC=O)[C@H](O[C@@H]2O[C@H](C)[C@@H](O[C@H]3C[C@@](C)(O)[C@@H](OC(=O)CC)[C@H](C)O3)[C@H](N(C)C)[C@H]2O)[C@H]1OC [Midecamycin]	12.33 ± 0.1	-0.41	1.11	-0.17	-0.73	0.88	-0.66	–	0.44	-0.3	-0.1	0.18	0.7	-0.4	-0.96	1.52	–
CN1CCN(c2c(F)cc3c(=O)c(C(=O)O)cn4c3c2OCN4C)CC1 [Marbofloxacin]	12.1 ± 0.38	–	0.52	-1.17	0.59	-1.41	0.12	–	-0.06	-0.02	-0.27	-0.54	0.33	-0.82	-0.72	-0.85	–
CCCN1CCCC[C@H]1C(=O)Nc1c(C)cccc1C [Ropivacaine]	12.24 ± 0.031	0.72	0.5	-0.8	–	-0.64	-1.21	-0.51	-0.86	-0.14	-0.32	-0.22	-0.48	-0.83	–	-0.66	–
CC[C@H]1OC(=O)[C@H](C)[C@@H](O[C@H]2C[C@@](C)(OC)[C@@H](O)[C@H](C)O2)[C@H](C)[C@@H](O[C@@H]2O[C@H](C)C[C@H](N(C)C)[C@H]2O)[C@](C)(O)C[C@@H](C)CN[C@H](C)[C@@H](O)[C@]1(C)O [Azathramycin]	–	0.12	0	-0.61	0.07	–	-0.39	0.1	-0.16	0.42	-1.12	-0.79	0.01	-0.37	–	-0.33	-0.14
CCn1cc(C(=O)O)c(=O)c2cc(F)c(N3CCN(C)CC3)cc21 [Pefloxacin Mesylate]	–	0.1	-0.16	-0.33	0.14	-0.3	-0.06	0.05	–	-0.04	-0.54	-0.1	-0.57	0.18	-0.95	–	0
O=C1C(CC[S+]([O-])c2ccccc2)C(=O)N(c2ccccc2)N1c1ccccc1 (racemic) [(+/-)-Sulfinpyrazone]	–	0.12	-0.48	-0.72	–	-0.21	0.28	–	-0.49	–	0.61	0.61	0.22	–	-0.47	-0.17	0.26
O=c1[nH]c(=O)n([C@H]2C[C@H](O)[C@@H](CO)O2)cc1I [Idoxuridine]	–	0.18	-0.27	0.48	–	-0.48	-0.03	-0.13	-0.23	-0.05	-0.57	-0.75	-0.68	-0.31	–	-0.43	0.06
COc1cc(Cc2cnc(N)nc2N)cc(OC)c1OC [Trimethoprim]	–	0.19	0.01	0.44	0.2	-0.5	0.14	-0.06	0	0.07	0.25	-0.6	-0.12	0.27	-0.22	–	–
CCOC(=O)c1ccc(N)cc1 [Benzocaine]	–	0.6	1.02	-0.13	–	–	-1.24	0.67	-1.28	-0.58	-0.97	-0.02	-0.48	-0.29	–	-1.2	0.32
